This note sets out measurements from ChEMBL document CHEMBL4513146, “CO-ADD screening of Karazin Kharkiv National University (Ukraine) compounds”.

Measured potencies and affinities stand elsewhere.

In general, Inhibition refers to the change of the read-out against control, counted positive when it falls.

For assay [1], the system named is Staphylococcus aureus. Particulars: Concentration 32 ug.mL-1;; ASSAY_TEST Inhibition of Bacterial Growth; detection method Absorption (OD600); MEDIA CAMHB; plate type 384well; NBS; CORNING #3640; time 18 hr.
The subject of assay [2] is Escherichia coli. The note with it: Concentration 32 ug.mL-1;; ASSAY_TEST Inhibition of Bacterial Growth; detection method Absorption (OD600); MEDIA CAMHB; plate type 384well; NBS; CORNING #3640; time 18 hr.

For the compound `Cc1cc(C)cc(Nc2nc(C)cc3nn(CC(=O)NC4CCCCC4)c(=O)n23)c1`, the Inhibition is given as 14.04% in assay [1] and -1.15% in assay [2].

For `CCc1nnc2ccc(S(=O)(=O)N(Cc3ccc(OC)cc3)c3cccc(F)c3)cn12`, the Inhibition in assay [1] is on record as -1.45%; in assay [2], -12.26%.

`COc1ccc(-c2cc3c4nnc(CCC(=O)NCc5ccc(OC)cc5OC)n4ccn3n2)cc1`: the results for the Inhibition in assay [1] and in assay [2] were 16.19% and 5.82%, respectively.

`COc1ccc(NC(=O)Cn2nc3c(Oc4ccccc4)nccn3c2=O)cc1`: the Inhibition in assay [1] is given as 9.87%; in assay [2], -1.88%.

`CCCCc1ccc(NC(=O)CSc2nnc3c4cc(-c5ccc(C)cc5)nn4ccn23)cc1`: the Inhibition in assay [1] was found to be 10.93%; in assay [2], 0.28%.

Turning to `Cc1ccc(Cn2nc3c(=O)n(-c4ccc(C)c(C)c4)ccn3c2=O)cc1`, the results for the Inhibition in assay [1] and in assay [2] were 14.06% and -0.87%, respectively.

Turning to `COc1ccc(NC(=O)Cn2nc3cc(C)nc(Nc4ccc(F)cc4)n3c2=O)cc1F`, the Inhibition is on record as 9.09% in assay [1] and -0.97% in assay [2].

For `COc1ccc(C(C)NC(=O)CCc2nnc3ccc(-c4ccc(C)c(C)c4)nn23)cc1OC` (configuration not stated), the Inhibition in assay [1] is on record as 7.27%; in assay [2], -3.17%.

For `CC(C)CCn1c(=O)c2sccc2n2c(=O)n(CC(=O)N(C)c3ccccc3)nc12`, the results for the Inhibition in assay [1] and in assay [2] were -2.05% and -10.35%, respectively.

As to `Cc1ccc(F)cc1NC(=O)CSc1nnc2ccc(C(=O)Nc3cccc(F)c3)cn12`, the Inhibition in assay [1] is on record as 13.04%; in assay [2], 0.82%.

In the case of `COc1ccc(NC(=O)Cn2nc3cc(C)nc(Nc4ccc(F)c(C)c4)n3c2=O)cc1`, the Inhibition in assay [1] is -1.45%; in assay [2] it was -6.2%.

In the case of `COc1cccc(Oc2nccn3c(=O)n(CC(=O)Nc4cc(F)ccc4F)nc23)c1`, the Inhibition in assay [1] was 10.86%; in assay [2] it was -7.76%.

For the compound `Cc1ccccc1Cn1nc2c(=O)n(-c3cccc(Cl)c3C)ccn2c1=O`, the figures for the Inhibition in assay [1] and in assay [2] were -10.1% and -10.57%, respectively.

On to `CCOC(=O)c1cccc(NC(=O)CSc2nc3ccccc3n3c(C(C)C)nnc23)c1`, for which the Inhibition in assay [1] is reported as 7.87%; in assay [2] it was -1.12%.

As for `Cc1ccc(-c2cc3c4nn(CC(=O)Nc5ccc6c(c5)OCO6)c(=O)n4ccn3n2)cc1`, the figures for the Inhibition in assay [1] and in assay [2] were 12.49% and -1.53%, respectively.

For `N#CCSc1nnc2c(=O)n(-c3ccccc3)ccn12`, the Inhibition in assay [1] is on record as 13.33%; in assay [2], 0.91%.

Consider `Cc1ccc(-c2ccc3nn(CC(=O)Nc4ccccc4)c(=O)n3n2)cc1C`, for which the Inhibition in assay [1] is 3.99%; in assay [2], -8.76%.

As for `COc1ccc(NC(=O)CSc2nnc3ccc(C(=O)Nc4cccc(F)c4)cn23)cc1`, the Inhibition in assay [1] was found to be 8.78%; in assay [2], 3.37%.

As for `Cc1cc(C)cc(Nc2nc(C)cc3nn(CC(=O)Nc4cc(F)ccc4F)c(=O)n23)c1`, the values for the Inhibition in assay [1] and in assay [2] were 10.55% and 0.49%, respectively.

On to `Cc1cc(C)cc(N(Cc2c(F)cccc2Cl)S(=O)(=O)c2cccn3cnnc23)c1`, for which the Inhibition in assay [1] was 4.69%; in assay [2], -4.41%.

For the compound `Cc1c(Cl)cccc1-n1ccn2c(=O)n(Cc3ccccc3Cl)nc2c1=O`, the Inhibition in assay [1] is recorded as -12.86%; in assay [2] it was -11.83%.

Consider `Cc1nnc2ccc(S(=O)(=O)N(Cc3ccccc3F)c3ccc(Cl)cc3)cn12`, for which the Inhibition is -12.68% in assay [1] and -19.04% in assay [2].

As to `COc1cccc(Sc2nc3ccccc3n3c(=O)n(CC(=O)Nc4c(C)cc(C)cc4C)nc23)c1`, the Inhibition was 1.84% in assay [1] and -6.13% in assay [2].

Regarding `Cc1cc(C)c(NC(=O)Cn2nc3c(Sc4cccc(F)c4)nccn3c2=O)c(C)c1`, the Inhibition in assay [1] is 9.93%; in assay [2] it was -1.39%.

`COc1ccc(NC(=O)Cn2nc3c(N4CCOCC4)nccn3c2=O)c(OC)c1`: the Inhibition in assay [1] was 14.25%; in assay [2] it was -1.5%.

Turning to `COc1ccc(NC(=O)Cn2nc3c(SCc4ccc(Cl)cc4)nccn3c2=O)cc1`, the Inhibition in assay [1] is 4.07%; in assay [2], -0.18%.

With `O=C(Cn1nc2c(Oc3ccccc3)nccn2c1=O)Nc1ccccc1F`, the Inhibition in assay [1] is 6.14%; in assay [2] it was -2.38%.

Consider `Cc1ccc(NC(=O)Cn2nc3ccc(-c4ccccc4)nn3c2=O)cc1`, for which the Inhibition in assay [1] was 2.61%; in assay [2], -12.45%.

Consider `Cc1ccccc1CN(c1ccc(C(C)C)cc1)S(=O)(=O)c1cccn2cnnc12`, for which the Inhibition in assay [1] worked out at 17.72%; in assay [2] it was 2.74%.

Turning to `Cc1ccc(NC(=O)CSc2nc3ccccc3n3c(C(C)C)nnc23)c(Cl)c1`, the Inhibition is -3.19% in assay [1] and -0.25% in assay [2].

Consider `COc1ccc(-c2cc3c4nnc(SCC(=O)Nc5ccccc5F)n4ccn3n2)cc1`, for which the Inhibition in assay [1] was -1.6%; in assay [2] it was -2.74%.

As to `COc1cc(NC(=O)CSc2nnc3c(=O)n(-c4ccc(C)c(C)c4)ccn23)cc(OC)c1`, the Inhibition in assay [1] is given as 3.54%; in assay [2] it was -13.82%.

For `Cc1ccc(C(=O)C(C)Sc2nnc3c(=O)n(-c4ccc(F)c(F)c4)ccn23)cc1C` (configuration not stated), the Inhibition in assay [1] was 19.73%; in assay [2], 1.41%.

For `CC(C)Cn1c(=O)c2sccc2n2c(=O)n(Cc3cccc(Br)c3)nc12`, the Inhibition in assay [1] was 8.88%; in assay [2] it was -2.43%.

With `O=C(CSc1nc2ccccc2n2cnnc12)Nc1cc(C(F)(F)F)ccc1Cl`, the Inhibition in assay [1] is 6.84%; in assay [2] it was -4.72%.

For `Cc1nnc2ccc(S(=O)(=O)N(Cc3ccccc3F)c3cccc(Cl)c3)cn12`, the Inhibition was 2.13% in assay [1] and -7.6% in assay [2].

As to `Cc1cccc(Oc2nc3ccccc3n3c(=O)n(CC(=O)Nc4cccc(C#N)c4)nc23)c1C`, the Inhibition in assay [1] is -4.2%; in assay [2] it was -5.56%.

In the case of `Cc1[nH]c2ccccc2c1C(=O)CSc1nnc2c(=O)n(-c3ccc(Br)cc3)ccn12`, the values for the Inhibition in assay [1] and in assay [2] were -0.76% and -11.28%, respectively.

Consider `COc1cc(OC)c(NC(=O)Cn2nc3ccc(-c4ccc(C)c(C)c4)nn3c2=O)cc1Cl`, for which the Inhibition is 2.47% in assay [1] and -7.33% in assay [2].

For `CC(C)Cn1c(=O)c2sccc2n2c(=O)n(CC(=O)N3CCC(Cc4ccccc4)CC3)nc12`, the Inhibition in assay [1] is given as -13.33%; in assay [2], -14.95%.

In the case of `CCc1ccc(N(Cc2ccc(C)cc2)S(=O)(=O)c2cccn3cnnc23)cc1`, the Inhibition amounted to 18.47% in assay [1] and 2.14% in assay [2].

In the case of `CCOc1ccc(-n2ccn3c(SCC(=O)Nc4ccc(CC)cc4)nnc3c2=O)cc1`, the results for the Inhibition in assay [1] and in assay [2] were 18.59% and -0.7%, respectively.

Regarding `O=c1c2nnc(SCc3ccccc3F)n2ccn1-c1ccc(F)cc1`, the Inhibition in assay [1] is 19.41%; in assay [2], -3.23%.

`Cc1nnc2ccc(S(=O)(=O)N(Cc3ccc(F)cc3)c3ccc4c(c3)OCO4)cn12`: the Inhibition in assay [1] is reported as 6.11%; in assay [2], -4.59%.

On to `O=c1c2nn(Cc3ccc([N+](=O)[O-])cc3)c(=O)n2ccn1-c1ccccc1`, for which the values for the Inhibition in assay [1] and in assay [2] were 12.75% and -1.5%, respectively.

In the case of `O=c1c2nnc(SCc3cccc(C(F)(F)F)c3)n2ccn1-c1ccc(Br)cc1`, the Inhibition in assay [1] is 11.27%; in assay [2] it was -4.81%.

As to `Cc1ccc(NC(=O)Cn2nc3c(Oc4ccccc4)nccn3c2=O)c(Br)c1`, the figures for the Inhibition in assay [1] and in assay [2] were 1.04% and -7.68%, respectively.

Regarding `COc1cccc(Oc2nccn3c(=O)n(CC(=O)NCc4cccs4)nc23)c1`, the Inhibition is 7.35% in assay [1] and -2.75% in assay [2].

Turning to `Cc1ccc(Cl)cc1NC(=O)Cn1nc2c(N3CCOCC3)nc3ccccc3n2c1=O`, the results for the Inhibition in assay [1] and in assay [2] were -1.67% and -9.52%, respectively.

For `CCOC(=O)c1ccc(NC(=O)Cn2nc3c4cc(-c5ccc(C)cc5)nn4ccn3c2=O)cc1`, the Inhibition in assay [1] is -5.61%; in assay [2], -8.93%.

With `CCc1nnc2c(SCC(=O)Nc3cc(Cl)ccc3OC)nc3ccccc3n12`, the Inhibition in assay [1] stood at 7.98%; in assay [2], 4.84%.

For the compound `Cc1ccc(NC(=O)Cn2nc3ccc(SCc4ccc(Cl)cc4)nn3c2=O)cc1`, the Inhibition is -0.24% in assay [1] and -6.34% in assay [2].

Regarding `Cc1cc2nn(CC(=O)Nc3ccc(F)cc3Cl)c(=O)n2c(Nc2ccc(F)cc2)n1`, the Inhibition in assay [1] was 4.61%; in assay [2], -0.12%.

On to `CC(C)Cn1c(=O)c2sccc2n2c(=O)n(CC(=O)N(C)c3ccccc3)nc12`, for which the Inhibition is 4.88% in assay [1] and -0.39% in assay [2].

As for `CCOC(=O)c1ccc(NC(=O)Cn2nc3ccc(Sc4ccccc4)nn3c2=O)cc1`, the Inhibition in assay [1] was 9.67%; in assay [2], -3.7%.

For the compound `COc1ccc(NC(=O)Cn2nc3c(SC4CCCCC4)nccn3c2=O)cc1Cl`, the Inhibition is -11.83% in assay [1] and -6.21% in assay [2].

As for `CCOc1ccc(-c2nc(CSc3nc4ccccc4n4c(C)nnc34)c(C)o2)cc1`, the figures for the Inhibition in assay [1] and in assay [2] were 7.53% and 1.84%, respectively.

Regarding `Cc1cc2nn(CC(=O)Nc3ccc4c(c3)OCCO4)c(=O)n2c(Nc2ccccc2C)n1`, the Inhibition in assay [1] is recorded as 9.51%; in assay [2], -1.19%.

In the case of `Cc1ccc(C)c(Cn2nc3n(CC(C)C)c(=O)c4sccc4n3c2=O)c1`, the figures for the Inhibition in assay [1] and in assay [2] were 12.61% and 1.72%, respectively.

For `O=C(Cn1nc2c3cc(-c4ccc(F)cc4)nn3ccn2c1=O)N1CCN(c2ccccc2F)CC1`, the Inhibition was -6.33% in assay [1] and 3.42% in assay [2].

With `COc1ccc(N2CCN(C(=O)Cn3nc4ccc(-c5ccccc5)nn4c3=O)CC2)cc1`, the values for the Inhibition in assay [1] and in assay [2] were 15.35% and 1.42%, respectively.

On to `CCc1ccccc1NC(=O)CSc1nnc2ccc(C(=O)Nc3cccc(F)c3)cn12`, for which the Inhibition stood at 19.17% in assay [1] and 1.35% in assay [2].

Turning to `Cc1ccc(Cl)cc1NC(=O)CSc1nc2ccccc2n2c(C(C)C)nnc12`, the Inhibition in assay [1] is on record as 0.87%; in assay [2], -1.5%.

Regarding `Cc1cc(C)cc(NC(=O)Cn2nc3c(Sc4cccc(C)c4)nc4ccccc4n3c2=O)c1`, the Inhibition in assay [1] is on record as 1.17%; in assay [2], 2.96%.

Consider `O=C(CSc1nnc2c(=O)n(-c3ccccc3)ccn12)Nc1ccc(F)cc1F`, for which the Inhibition in assay [1] is listed as -3.92%; in assay [2] it was -2.13%.

Turning to `CCOc1ccc(-n2ccn3c(SCC(=O)c4ccc(C)cc4)nnc3c2=O)cc1`, the figures for the Inhibition in assay [1] and in assay [2] were 16.97% and -1.19%, respectively.

Consider `CCC(Sc1nnc2c(=O)n(-c3cccc(OC)c3)ccn12)C(=O)Nc1cc(F)ccc1F` (configuration not stated), for which the Inhibition in assay [1] is given as 3.22%; in assay [2], -7.17%.

`Cc1ccc(N(Cc2cccc(C)c2)S(=O)(=O)c2cccn3c(C)nnc23)cc1`: the Inhibition in assay [1] was -2.01%; in assay [2], -15.69%.

As for `N#CCSc1nnc2c(=O)n(-c3ccc(Br)cc3)ccn12`, the values for the Inhibition in assay [1] and in assay [2] were 14.93% and -0.38%, respectively.

Regarding `O=C(CSc1nnc2n(CC3CCCO3)c(=O)c3sccc3n12)Nc1ccc(F)cc1Cl` (configuration not stated), the Inhibition was -6.42% in assay [1] and -12.15% in assay [2].

As for `CCc1ccc(N(Cc2ccccc2F)S(=O)(=O)c2cccn3c(C)nnc23)cc1`, the Inhibition was 15.67% in assay [1] and -1.05% in assay [2].
